PubChem BioAssay (NCI)
Compounds without any hit were thinned out: in the full panel of roughly 79,000, 15% have a hit. A number with no mark means an inactive call. Active and inactive are the calls of the source. Rule as the data show it: active = growth inhibition above about 70%; inactive = the rest.

Columns and labels:
[1] = NCI Yeast Anticancer Drug Screen. Data for the rad50 strain (AID 155);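 also: 0% = growth of vehicle-only cultures of the same strain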; conditions: S. cerevisiae rad50 strain growth inhibition, active compounds read high
Outline: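 Compounds were tested on a yeast strain with an engineered DNA damage repair alteration; the reported value is growth inhibition normalised to vehicle treatment.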

[2] = NCI Yeast Anticancer Drug Screen. Data for the mec2-1 strain (AID 157); conditions: S. cerevisiae mec2-1 strain, active compounds read high
Outline: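 Using mec2-1 yeast: add compound, measure growth, express inhibition versus vehicle-treated cultures.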

[3] = NCI Yeast Anticancer Drug Screen. Data for the sgs1 mgt1 strain (AID 161);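 also: 0% = growth of cultures given vehicle only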; conditions: S. cerevisiae sgs1 mgt1 strain, active compounds read high
Outline: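 Percent growth inhibition was derived by comparing compound-exposed mutant yeast with vehicle-exposed cultures. The strain carries alterations in DNA damage repair.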

[4] = NCI Yeast Anticancer Drug Screen. Data for the cln2 rad14 strain (AID 165);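 also: 0% = growth equal to vehicle treated cultures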; conditions: S. cerevisiae cln2 rad14 strain, active compounds read high
Outline: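 Yeast strain cln2 rad14, bearing defects in cell cycle control and DNA repair, serves as the test system; values reflect growth inhibition compared with vehicle.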

[5] = NCI Yeast Anticancer Drug Screen. Data for the bub3 strain (AID 167); conditions: S. cerevisiae bub3 mutant strain, active compounds read high
Outline: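 Growth of a checkpoint-deficient yeast mutant is measured after compound exposure. Values represent inhibition relative to vehicle.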

[6] = NCI Yeast Anticancer Drug Screen. Data for the mlh1 rad18 strain (AID 175); conditions: S. cerevisiae mlh1 rad18 strain growth inhibition, active compounds read high
Outline: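 Steps: expose repair-defective yeast to compound; measure growth; express inhibition against vehicle-treated controls.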

[7] = at 5.0 µM (retest, dose inferred, filed as 0.5)
[8] = at 50.0 µM (retest, dose inferred, filed as 5.0)

SMILES	growth inhibition [1, 7]	growth inhibition [1, 8]	growth inhibition ([1]; at 50.0 µM)	growth inhibition [2, 7]	growth inhibition [2, 8]	growth inhibition ([2]; at 50.0 µM)	growth inhibition [3, 7]	growth inhibition [3, 8]	growth inhibition ([3]; at 50.0 µM)	growth inhibition [4, 7]	growth inhibition [4, 8]	growth inhibition ([4]; at 50.0 µM)	growth inhibition [5, 7]	growth inhibition [5, 8]	growth inhibition ([5]; at 50.0 µM)	growth inhibition [6, 7]	growth inhibition [6, 8]	growth inhibition ([6]; at 50.0 µM)
CN(C)c1ccc(/C=C/c2cc[n+]3ccsc3n2)cc1	-3%	69%	90.8% (active)	24%	94% (active)	88% (active)	-10%	93% (active)	92.2% (active)	-5%	63%	72% (active)	8%	90% (active)	96.2% (active)	2%	85% (active)	97.2% (active)
O=[N+]([O-])/C=C/c1cc2c(cc1Br)OCO2	78% (active)	89% (active)	98.5% (active)	53%	89% (active)	99.2% (active)	73% (active)	87% (active)	97.9% (active)	26%	62%	94.2% (active)	48%	89% (active)	82.5% (active)	68%	88% (active)	98.5% (active)
CCOc1ccc(/C=C/[N+](=O)[O-])cc1[N+](=O)[O-]	11%	98% (active)	95.6% (active)	7%	99% (active)	99.6% (active)	9%	99% (active)	99.5% (active)	16%	99% (active)	99% (active)	9%	99% (active)	99.3% (active)	12%	99% (active)	99.3% (active)
CN(Cc1ccccc1)CC(O)c1ccc(Cl)cc1 (configuration not stated)	-4%	38%	57.5%	-1%	23%	0.75%	2%	44%	58.6%	3%	25%	48.5%	2%	41%	60.5%	4%	34%	34.5%
CC1([CH2][Hg][I])CS(=O)(=O)CC(C)([CH2][Hg][I])O1 (configuration not stated)	99% (active)	98% (active)	95.7% (active)	100% (active)	99% (active)	98% (active)	100% (active)	99% (active)	97.3% (active)	99% (active)	98% (active)	96% (active)	100% (active)	99% (active)	97.8% (active)	99% (active)	98% (active)	96.2% (active)
C[N+](C)(C)CC1CCC(C[N+](C)(C)C)C1=O (configuration not stated)	-1%	6%	-1.75%	11%	26%	-1.05%	0%	-47%	-4.05%	-7%	5%	16.3%	-2%	6%	27.5%	-3%	3%	-14.2%
Cc1ccc(S(=O)(=O)OC2CCC3C4CC=C5CC(SC(=N)N)CCC5(C)C4CCC23C)cc1 (configuration not stated)	67%	82% (active)	47.9%	37%	28%	29.6%	96% (active)	95% (active)	94.1% (active)	4%	6%	3%	51%	36%	26.1%	51%	44%	66.3%
CCCCCC(Cn1ccnc1)c1ccc(Cl)cc1Cl (configuration not stated)	72% (active)	95% (active)	99.5% (active)	50%	94% (active)	99% (active)	69%	97% (active)	99.4% (active)	72% (active)	98% (active)	99.7% (active)	72% (active)	99% (active)	99.8% (active)	72% (active)	100% (active)	99.6% (active)
CCCCCCCC/C=C\CCCCCCCCN1CC(C(=O)[O][Pb]([CH2]C)([CH2]C)[CH2]C)CC1=O (configuration not stated)	7%	77% (active)	30.1%	5%	80% (active)	28.8%	10%	79% (active)	65.9%	5%	66%	9.45%	4%	82% (active)	23.3%	1%	72% (active)	65.7%
COC1=CC2=CCC3C(CCC4(C)C3CCC4(C)OC(C)=O)C2(C)CC1 (configuration not stated)	-2%	66%	51.4%	2%	43%	36.5%	0%	82% (active)	56.4%	0%	35%	30.6%	-12%	24%	76.6% (active)	-2%	76% (active)	55.5%
CCN(CC)CC(=O)c1ccc2c(ccc3ccccc32)c1	15%	98% (active)	99.2% (active)	26%	100% (active)	99.5% (active)	6%	99% (active)	99.5% (active)	-1%	97% (active)	99.3% (active)	8%	99% (active)	99.2% (active)	43%	99% (active)	99.3% (active)
COC(=O)C1=C(C(=O)OC)[C]([Hg][CH3])(C(C)=O)N=N1 (configuration not stated)	99% (active)	99% (active)	99.6% (active)	99% (active)	99% (active)	99.5% (active)	99% (active)	99% (active)	99.8% (active)	99% (active)	99% (active)	99.5% (active)	99% (active)	98% (active)	99.2% (active)	99% (active)	99% (active)	99.5% (active)
CCCCN(CC)CC(C(C)=O)c1c(O)c2ccccc2oc1=O (configuration not stated)	8%	22%	66.8%	4%	28%	48.2%	0%	65%	60.5%	15%	59%	45.2%	21%	73% (active)	59%	-13%	34%	42.9%
CN1CN(c2ccccc2)C2(CCN(C3Nc4ccccc4O3)CC2)C1=O (configuration not stated)	7%	33%	40%	2%	26%	44.5%	-1%	30%	58.5%	31%	42%	35%	-16%	-4%	50.8%	10%	57%	45.6%
O=C(CCN1CC1)NCCc1ccccc1	-152%	90% (active)	96.6% (active)	-44%	48%	83.3% (active)	-59%	84% (active)	58%	-60%	73% (active)	83.7% (active)	-72%	87% (active)	67.8%	-143%	90% (active)	93.7% (active)
CCOP(=S)(OCC)OC(c1ccc(Cl)cc1)c1ccc(Cl)cc1	3%	-11%	12.8%	0%	-7%	6.2%	7%	-20%	0.25%	6%	-29%	15.8%	11%	18%	49.6%	-1%	-11%	11.6%
CSc1nncc(=O)[nH]1.[Hg]	99% (active)	99% (active)	99.2% (active)	99% (active)	99% (active)	99.5% (active)	100% (active)	99% (active)	99.5% (active)	99% (active)	99% (active)	99.2% (active)	99% (active)	99% (active)	99.2% (active)	99% (active)	99% (active)	99.2% (active)
CC/C(=C(/CC)c1ccc(OP(N)(=O)N(CCCl)CCCl)cc1)c1ccc(OP(N)(=O)N(CCCl)CCCl)cc1 (configuration not stated)	18%	33%	17.1%	-5%	26%	5.6%	2%	42%	34.7%	3%	31%	-9.95%	29%	34%	0.1%	26%	51%	66.8%
COc1ccc(C2N(Cc3ccc(N(CCCl)CCCl)cc3C)CCCN2Cc2ccc(N(CCCl)CCCl)cc2C)cc1	10%	98% (active)	97.1% (active)	-32%	96% (active)	99% (active)	3%	99% (active)	99% (active)	2%	94% (active)	75% (active)	26%	96% (active)	98.3% (active)	18%	97% (active)	98.5% (active)
